According to PubChem BioAssay (NCATS):
Records with an inconclusive call do not appear. Unmarked numbers belong to inactive results. Activity calls are given as the source filed them. Calls follow the shape of the dose curve; as a rule, active = well fitted activation curve with a large enough effect; inconclusive = small, poorly fitted or top-dose-only effect; inactive = flat fitted curve, though single readings scatter.

Experiment: HEK293 18hr Apoptosis Induction qHTS against the NCATS CANVASS Library (AID 1347357); as to caspase activation: 0% is about no effect
Settings: HEK293 caspase-3/7 Caspase-Glo luminescence; series mostly up to 46.1 µM; caspase activation: at the top concentration
Excerpt: Natural products and their derivatives continue to be wellsprings of nascent therapeutic potential. However, many laboratories have limited resources for biological evaluation, leaving their previously isolated or synthesized compounds largely or completely untested. To address this issue, the Canvass library of natural products was assembled (https://tripod.nih.gov/canvass), in collaboration with academic and industry researchers, for quantitative high-throughput screening (qHTS) across a diverse set of cell-based and biochemical assays. The pure (>85% purity by liquid chromatography/mass spectrometry [LC/MS]) Canvass library of 346 natural products were submitted by 45 academic laboratories and companies around the world. We collected pure natural products to circumvent deconvolution and structure elucidation due to time and resource limitations. The library was formatted into 1536-well plates and evaluated in 50 qHTS (in an 11-pnt concentration series) bioassays with broad scope of disease-relevant mechanisms. The resulting data set from 50 different assays was then systematically analyzed to identify overall trends and specific natural products with interesting biological activities. Reported herein are the results of each individual qHTS and their corresponding assay protocol. The Caspase-Glo (R) (Promega) is a homogeneous, luminescent assay that measures caspase activity. The detection substrate contains tetrapeptide sequence DEVD in an "add-mix-measure" format. The reagent generates a luminescent signal produced by a thermostable luciferase. The luminescence is proportional to the amount of caspase activity in the assay reaction. National Center for Advancing Translational Sciences (NCATS), Rockville, MD National Institute of Health (NIH), Bethesda, Maryland
Cancer Cell Apoptosis Assay 1. In a 1536 well, white solid bottom tissue culture plates (Corning 7494), HEK293 cancer cells in DMEM + 10% FBS + 1% P/S media were dispensed in each well at a final concentration of 500 cells / well (5uL volume) using the Multidrop Combi (Thermo Fisher Scientific) dispenser. 2. Compounds were pin transferred (~23nL volume) via Wako Pin-tool (Wako Automation, Richmond VA) equipped with a 1536 pin head. The assay plates were treated with compounds in a concentration series with a final concentration range of 0.17nM to 103uM. 3. Doxorubicin was used as a control in a 16pnt titration (1mM; 1:2 dilution; 16-points; n = 2; column 3, rows 1 - 32) and was pin transferred via Wako Pin-tool equipped with a 1536 pin head. The final concentration range of doxorubicin is 0.1nM - 4uM. 4. The assay plates were incubated for 18 hours at 37 degrees C/5% CO2/95% Rh. 5. 3uL Caspase-Glo 3/7 (R) (Promega) detection reagent was then added to the assay plates (columns 2 - 48, rows 1 - 32) and incubated at room temperature, covered from light, for 15 min. 6. Luminescence signal was acquired via the ViewLux plate reader (PerkinElmer) using a clear filter, 20 second exposure and 2x binning settings.
Potency is read from the fitted curve at half-maximal effect.

Compared with `C=C1C[C@@]23C=CC(=O)[C@@](C)(CCCC(C)C(=O)O)[C@@H]2C[C@@H]1CC3` (stereo not given in full), `C[C@@H](CCC[C@]1(C)C(=O)C=C[C@]23C[C@H]4C[C@H](O[C@@]4(C)C2)C31)C(=O)N[C@@H](CO)C(=O)O` (stereo not given in full) is higher in “caspase activation” value: -0.897% for the first, 2.24% for the second.

Going from `CO[C@@H]1C[C@@H](C[C@H]2CC[C@H](C)[C@H]([C@@H](C)C(=O)O)O2)O[C@]2(O[C@](C)([C@H]3CC[C@@](C)([C@@H]4O[C@@H]([C@H]5O[C@](C)(O)[C@H](C)C[C@@H]5C)C[C@@H]4C)O3)C[C@H]2C)[C@@H]1C` to `C[C@@]12CCC[C@@](C)(C(=O)O)[C@H]1C[C@@H](O)[C@]13C[C@H]4C[C@H](O[C@@]4(C)C1)[C@@H]23`, the “caspase activation” value falls from 1.25% to 0.579%.

First: C[C@@]12CCC[C@@](C)(C(=O)O)[C@H]1CC[C@]13C[C@H]4C[C@H](O[C@@]4(C)C1)[C@H]32
Second: CC1(C)CCC[C@]2(C)[C@@H]1CC[C@@]13C[C@@H](CC[C@H]12)C(C)(O)C3 (stereo not given in full)
The “caspase activation” value of the first is lower: 1.14% for the first, 2.49% for the second.

Compared with `CC1C(=O)C23CCC1C[C@]21O[C@@H]2C(C)(C)C=CC(=O)[C@@]23COC1=O` (stereo not given in full), `C[C@@H]1C(=O)[C@]23CC[C@H]1C[C@]21O[C@H]2C(C)(C)C=CC(=O)[C@]23COC1=O` is higher in “caspase activation” value: 2.35% for the first, 3.28% for the second.

Compared with `Oc1ccc(C2c3c(O)cc(O)cc3[C@@H]3C(c4ccc(O)cc4)c4c(O)cc(O)cc4[C@H]23)cc1` (stereo not given in full), `Oc1ccc([C@H]2Oc3ccc(/C=C/c4cc(O)cc(O)c4)cc3C2c2cc(O)cc(O)c2)cc1` (stereo not given in full) is higher in “caspase activation” value: 1.3% for the first, 4.39% for the second.

Going from `CC1(C)C=Cc2c(ccc3c2OC[C@@H](c2ccc(O)cc2O)C3)O1` to `O=C1CC(c2cc(O)cc(O)c2)Oc2cc(O)ccc21` (stereo not given), the “caspase activation” value falls from 2.44% to -3.26%.

Compared with `COc1cc(O)c2c3c(c(O)cc(C)c13)C(=O)OC2`, `COc1ccc(CCCc2cc(O)c(OC)c(O)c2)c(O)c1O` is higher in “caspase activation” value: 2.79% for the first, 4.86% for the second.

First: C/C=C/c1cc(OC)c2c(c1)[C@@H](C)[C@H](c1ccc(O)c(OC)c1)O2
Second: COc1ccc([C@@H]2c3cc(OC)c(OC)cc3C(=O)C(C)C2C)cc1OC (stereo not given in full)
The “caspase activation” value of the first is lower: 0.834% for the first, 2.72% for the second.

Compared with `O=C(OC1Cc2c(O)cc(O)cc2OC1c1cc(O)c(O)c(O)c1)c1cc(O)c(O)c(O)c1` (stereo not given), `COc1cc(/C=C2/C(=O)N(c3ccc(O)cc3C(=O)O)[C@H](c3ccc(O)c(OC)c3)C2C(=O)Nc2ccc(O)cc2C(=O)O)ccc1O` (stereo not given in full) is lower in “caspase activation” value: 6.91% for the first, 0.993% for the second.

First: C=C1/C=C\C(CCC)=C\c2csc(n2)C(C)NC(=O)C[C@@]2(CC(=O)O)CCC(=C)[C@H](C1)S2 (stereo not given in full)
Second: C/C1=C\CC(=O)/C=C/C=C\c2csc(n2)[C@@H](C)NC(=O)C[C@@](S)([C@@H](C)C(=O)O)CC1
The “caspase activation” value of the first is higher: 3.86% for the first, 1.5% for the second.

Going from `CC1=CC[C@@]2(C[C@@H]1O)[C@@H](C(=O)O)CC[C@H]2C(C)C` to `C/C1=C/[C@@H](C)[C@H](O)C/C=C/CC/C=C/C(=O)O[C@@H]1[C@H](C)C(=O)/C=C/CC1CC(=O)NC(=O)C1`, the “caspase activation” value rises from 1.36% to 24.6%.

First: O=C(O)CC1OCc2c(O)cccc21 (stereo not given)
Second: O=C(O)CC1OC(=O)c2c(O)cccc21 (stereo not given)
The “caspase activation” value of the first is lower: -0.81% for the first, -0.421% for the second.

First: O=C(O)Cc1c[nH]c2ccccc12
Second: C[C@@]12C[C@@H](C[C@H]3C(=O)O[C@@H](c4ccoc4)[C@H](OC(=O)c4ccccc4)[C@@H]31)OC2=O
The “caspase activation” value of the first is lower: 1.03% for the first, 1.38% for the second.

Compared with `CC(C)=CCC/C(C)=C/Cc1c(O)c(CC=C(C)C)c(O)c2c(=O)c3cc(O)ccc3oc12`, `O=c1cc(-c2ccc(O)cc2)oc2c([C@@H]3OC(CO)[C@H](O)[C@@H](O)[C@H]3O)c(O)cc(O)c12` (stereo not given in full) is lower in “caspase activation” value: 10.9% for the first, 1.33% for the second.

First: CN1C(=O)C2C(N=CN2C)N(C)C1=O (stereo not given)
Second: CC1(C)[C@H](Br)CC[C@]23C[C@]4(C)C(=O)CC12C[C@H]34
The “caspase activation” value of the first is lower: 2.01% for the first, 3.87% for the second.

Compared with `C=C1C[C@@]23C=CC(=O)[C@@](C)(CCC(=O)Nc4c(OC5O[C@H](CO)[C@@H](O)[C@H](O)[C@H]5O)ccc(C(=O)O)c4O)C2C[C@@H]1CC3` (stereo not given in full), `CNc1ccc(Cl)cc1C(=O)OC[C@]1(C)[C@H]2CC[C@]3(C)[C@@H](C[C@@H](OC)[C@H](C)[C@H]3C3=C(O)C(=O)OC3O)[C@]2(C)CC[C@H]1O` (stereo not given in full) is lower in “caspase activation” value: 0.381% for the first, -1.41% for the second.

Going from `O=Cc1ccc2n1C[C@@]1(OC2)O[C@H](CO)[C@@H](O)[C@@H]1O` to `O=Cc1ccc2n1C[C@@]1(C[C@H](O)[C@@H](CO)O1)OC2`, the “caspase activation” value rises from -1.02% to 0.907%.

Going from `C/C(=C\[C@H](C)C(=O)CCCC1CC(=O)NC(=O)C1)C(O)[C@@H](C)[C@H](O)C/C=C/CC/C=C/C(=O)O` (stereo not given in full) to `C=C[C@@]1(C)CC[C@@H]([C@H](C)C(=O)/C=C/C(C)C)O1`, the “caspase activation” value falls from 1.09% to 0.167%.

Compared with `COc1ccc2oc3c(OC)c(OC)c(OC)c(OC)c3c(=O)c2c1`, `COc1ccc([C@@H]2c3cc(OC)c(OC)cc3C(=O)[C@H](C)C2C)cc1OC` (stereo not given in full) is higher in caspase activation: 2.9% [at 9.19 µM] for the first, 3.8% [at 9.19 µM] for the second.

With `CCCCCCCCC[C@@H]1C[C@@H]2CC[C@H]3[C@@H](C(=O)OCCCCN=C(N)N)[C@@H](C)N=C(N1)N23` the “caspase activation” value was -1.94% [at 27.5 µM].

With `CCCCCCCCCCCCCCC[C@H](O)C[C@@H](O)C[C@@H](O)C[C@@H](O)C[C@@H](O)C[C@H]1CC=CC(=O)O1` the Potency was 16.6 µM (active).
